# PubChem BioAssay (NCATS)
# Records with an inconclusive call do not appear. Entries that show only a call come without a potency. Active and inactive are the calls of the source. Unless noted, calls follow the shape of the dose curve; as a rule, active = well fitted curve in the direction sought with a large enough effect; inconclusive = small, poorly fitted or top-dose-only effect, or another doubt; inactive = no such curve, though single readings can be large; an effect the other way counts as inactive or inconclusive. Numbered stars: 1 amine (or outer) side, 2 acyl side, 3 side chain; on linkers, the order of the positions; unused ones are H or OH. Square brackets hold non-standard residues; d marks the D form. Peptide text beside a SMILES is read from it. X1 = CCCCCCCCCC(=O)[C@H](C(=O)[*:2])[C@@H]1CNC(=O)[C@@H](N[*:1])CS1
# Tests used:
# [1] = UWB1.289 Cancer Cell Toxicity qHTS against the NCATS CANVASS Library (AID 1347347); also: nearly all actives have a fitted effect of over 60% in size; also: potency is read from the fitted curve at half-maximal effect
# In short: (§1)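 Viability read-out: CellTiter-Glo luminescence after 72 h compound exposure at 37 °C/5% CO2. Cells plated at 1000/well, 4 h pre-incubation; 11-point titration. Bortezomib served as control.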
# [2] = qHTS for Antimalaria activity screened against the NCATS CANVASS Library (AID 1347380); also: nearly all actives have a fitted effect of over 40% in size; also: potency is read from the fitted curve at half-maximal effect;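 as to activity change, negative = inhibition: Plasmodium falciparum strain Dd2 asexual parasites grown in red blood cells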
# In short: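 Red blood cells infected with P. falciparum Dd2 (2.5% hematocrit final, 0.3% parasitemia) were exposed to compounds in an 11-point qHTS series for 72 hr at 37C under 5% O2 and 5% CO2. Lysis buffer with SYBR Green was then added for 18 hr, and fluorescence was read at 485/535 nm.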
# [3] = Inflammasome Signaling qHTS Counterscreen: IL-1-beta AlphaLISA counterscreen against the NCATS CANVASS Library (AID 1347381);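 also: cell-free check with purified IL-1β in medium and no THP-1 cells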
# In short: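 Cell-free interference check: compounds added to medium spiked with 4 pg purified IL-1β. Anti-IL-1β acceptor beads (6 ug/mL) with 0.6 nM biotinylated antibody added for 1 h at RT, then streptavidin donor beads (24 ug/mL) for 30 min in the dark. AlphaLISA read at 680/615 nm.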
# [4] = HEK293 18hr Apoptosis Induction qHTS against the NCATS CANVASS Library (AID 1347357)
# In short: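 HEK293 cells (500/well, DMEM + 10% FBS) treated with an 11-point series for 18 h at 37 degrees C. Caspase-3/7 activity read by Caspase-Glo luminescence after 15 min at room temperature.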
# [5] = target: Luciferin 4-monooxygenase (Photinus pyralis) (UniProt P08659); test: Firefly luciferase counterscreen qHTS: Assay Interference Panel against the NCATS CANVASS Library (AID 1347363)
# Luciferin 4-monooxygenase (Photinus pyralis), sequence (P08659 whole entry, looked up): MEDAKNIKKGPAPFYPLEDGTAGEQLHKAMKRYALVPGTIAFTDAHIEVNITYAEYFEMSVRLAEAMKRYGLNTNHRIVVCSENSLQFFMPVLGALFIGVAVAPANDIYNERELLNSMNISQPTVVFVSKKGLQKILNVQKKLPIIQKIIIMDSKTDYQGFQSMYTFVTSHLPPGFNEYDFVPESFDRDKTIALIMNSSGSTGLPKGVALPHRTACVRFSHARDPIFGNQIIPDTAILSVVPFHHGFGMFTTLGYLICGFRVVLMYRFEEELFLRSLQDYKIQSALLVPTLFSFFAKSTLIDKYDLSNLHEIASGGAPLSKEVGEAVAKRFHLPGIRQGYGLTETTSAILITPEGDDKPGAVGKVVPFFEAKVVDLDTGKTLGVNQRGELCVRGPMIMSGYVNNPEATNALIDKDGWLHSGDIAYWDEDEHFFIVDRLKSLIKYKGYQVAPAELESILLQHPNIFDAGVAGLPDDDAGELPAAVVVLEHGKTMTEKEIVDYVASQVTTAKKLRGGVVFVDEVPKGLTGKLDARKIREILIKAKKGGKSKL
# In short: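 Purified P. pyralis luciferase was added to compounds (11-point series) preincubated 15 min at room temperature with substrate containing 0.013 mM D-luciferin and 0.013 mM ATP; luminescence was read after 5 min.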
# [6] = KB-8-5-11 Cancer Cell Toxicity qHTS against the NCATS CANVASS Library (AID 1347364); also: nearly all actives have a fitted effect of over 75% in size
# In short: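 KB-8-5-11 cells, 500/well in DMEM + 10% FBS, given compounds in an 11-point series. Incubated 72 h at 37 °C. Viability by CellTiter-Glo luminescence. Confirmation also run with 1 uM tariquidar.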
# [7] = DH5-alpha competent E. coli microbial cell viability qHTS against the NCATS CANVASS Library (AID 1347377); conditions: outcome: dose series up to 46.1 µM unless noted
# In short: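 DH5-alpha E. coli suspension was exposed to an 11-point compound series overnight at 37 °C. Viable cells quantified by ATP luminescence (BacTiter-Glo) after 20 min at room temperature.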
# [8] = Panc-1005 Cancer Cell Toxicity qHTS against the NCATS CANVASS Library (AID 1347349); also: nearly all actives have a fitted effect of over 60% in size; also: potency is read from the fitted curve at half-maximal effect
# In short: as §1
# [9] = HPAF-II 18hr Apoptosis Induction qHTS against the NCATS CANVASS Library (AID 1347360)
# In short: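 HPAF-II cells at 500/well were exposed for 18 h at 37 C to an 11-point compound series. Caspase-3/7 activity was read by Caspase-Glo luminescence after 15 min at RT.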
# [10] = target: Glucocorticoid receptor (Homo sapiens) (UniProt P04150); test: GR-GFP Redistribution (AID 450;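 active = compounds whose dose series gives a full or clear partial fitted curve of increased nuclear translocation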; also: potency is read from the fitted curve at half-maximal effect); conditions: U2OS GR-GFP nuclear translocation, laser cytometry, 2 h
# Glucocorticoid receptor (Homo sapiens), sequence (P04150 whole entry, looked up, the tested form may be a part): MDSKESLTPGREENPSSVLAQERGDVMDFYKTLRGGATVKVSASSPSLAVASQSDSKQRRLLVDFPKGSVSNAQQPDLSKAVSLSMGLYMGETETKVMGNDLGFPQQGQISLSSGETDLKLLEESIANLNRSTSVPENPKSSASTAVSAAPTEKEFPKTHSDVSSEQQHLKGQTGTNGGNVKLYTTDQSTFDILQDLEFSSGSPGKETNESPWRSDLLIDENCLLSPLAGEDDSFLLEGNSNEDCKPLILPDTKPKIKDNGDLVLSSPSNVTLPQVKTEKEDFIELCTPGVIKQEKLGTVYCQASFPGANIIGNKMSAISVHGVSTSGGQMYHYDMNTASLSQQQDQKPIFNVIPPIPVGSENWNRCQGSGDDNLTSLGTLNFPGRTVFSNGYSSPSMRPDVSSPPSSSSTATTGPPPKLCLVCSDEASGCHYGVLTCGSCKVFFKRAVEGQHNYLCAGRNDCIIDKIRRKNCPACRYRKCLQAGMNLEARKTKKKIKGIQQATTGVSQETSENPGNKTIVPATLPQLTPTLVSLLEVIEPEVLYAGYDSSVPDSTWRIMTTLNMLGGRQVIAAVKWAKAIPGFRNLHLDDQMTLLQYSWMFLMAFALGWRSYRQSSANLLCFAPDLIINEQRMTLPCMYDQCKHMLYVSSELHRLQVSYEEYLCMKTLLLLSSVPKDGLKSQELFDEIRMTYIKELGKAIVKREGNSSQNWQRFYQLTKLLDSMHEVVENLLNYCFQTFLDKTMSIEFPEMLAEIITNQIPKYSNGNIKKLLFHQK
# [11] = target: Glucocorticoid receptor (Homo sapiens) (UniProt P04150); test: GR-EFC Redistribution (AID 451; calls by dose curve; also: potency is read from the fitted curve at half-maximal effect); conditions: CHO-K1 GR-EFC translocation, beta-gal luminescence, 2 h
# In short: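 CHO-K1 cells stably expressing nuclear-localized β-gal enzyme acceptor and GR fused C-terminally to the enzyme donor fragment; ligand-driven nuclear translocation restores β-gal by complementation. Compounds titrated up to 46 uM final, 2 h at 37 °C; luminescence read.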
# [12] = target: Ubiquitin carboxyl-terminal hydrolase 1 (Homo sapiens) (UniProt O94782); test: Inhibitors of USP1/UAF1: Pilot qHTS (AID 504865);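 also: rhodamine fluorescence freed from ubiquitin-rhodamine substrate followed over time; top concentration of the series differs between compounds; nearly all actives have a fitted effect of over 35% in size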
# Ubiquitin carboxyl-terminal hydrolase 1 (Homo sapiens), sequence (O94782 whole entry, looked up): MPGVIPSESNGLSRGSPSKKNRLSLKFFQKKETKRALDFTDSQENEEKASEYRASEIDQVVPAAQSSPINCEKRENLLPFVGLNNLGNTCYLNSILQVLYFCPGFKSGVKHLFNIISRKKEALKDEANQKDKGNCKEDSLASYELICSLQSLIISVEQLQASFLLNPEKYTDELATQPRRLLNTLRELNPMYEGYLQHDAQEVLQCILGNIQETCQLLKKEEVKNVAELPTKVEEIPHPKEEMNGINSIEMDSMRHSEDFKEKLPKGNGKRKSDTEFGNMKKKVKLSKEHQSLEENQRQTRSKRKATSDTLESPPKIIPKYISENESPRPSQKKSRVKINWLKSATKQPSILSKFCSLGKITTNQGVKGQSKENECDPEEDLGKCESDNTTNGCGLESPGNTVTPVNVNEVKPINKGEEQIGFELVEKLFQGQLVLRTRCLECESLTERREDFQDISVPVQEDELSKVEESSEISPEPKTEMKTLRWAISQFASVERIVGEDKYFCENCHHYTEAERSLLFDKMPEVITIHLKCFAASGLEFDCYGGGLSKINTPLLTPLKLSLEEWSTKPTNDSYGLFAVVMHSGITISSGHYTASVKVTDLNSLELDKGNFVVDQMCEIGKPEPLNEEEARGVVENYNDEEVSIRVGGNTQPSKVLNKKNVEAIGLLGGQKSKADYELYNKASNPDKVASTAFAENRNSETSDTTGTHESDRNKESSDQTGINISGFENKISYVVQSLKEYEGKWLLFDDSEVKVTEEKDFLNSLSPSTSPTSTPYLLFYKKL
# In short: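 USP1/UAF1 complex at 1 nM preincubated 15 min at room temperature with compound, then Ub-Rho substrate added at 150 nM final. Fluorescence (480/540 nm) read kinetically in 50 mM HEPES pH 7.8, 0.5 mM EDTA, 1 mM TCEP, 0.1 mg/ml BSA, 0.01% Tween-20.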
# [13] = target: DNA dC->dU-editing enzyme APOBEC-3G (Homo sapiens) (UniProt Q9HC16); test: qHTS for inhibitors of Vif-A3G interactions: Validation (AID 588379)
# DNA dC->dU-editing enzyme APOBEC-3G (Homo sapiens), sequence (Q9HC16 whole entry, looked up): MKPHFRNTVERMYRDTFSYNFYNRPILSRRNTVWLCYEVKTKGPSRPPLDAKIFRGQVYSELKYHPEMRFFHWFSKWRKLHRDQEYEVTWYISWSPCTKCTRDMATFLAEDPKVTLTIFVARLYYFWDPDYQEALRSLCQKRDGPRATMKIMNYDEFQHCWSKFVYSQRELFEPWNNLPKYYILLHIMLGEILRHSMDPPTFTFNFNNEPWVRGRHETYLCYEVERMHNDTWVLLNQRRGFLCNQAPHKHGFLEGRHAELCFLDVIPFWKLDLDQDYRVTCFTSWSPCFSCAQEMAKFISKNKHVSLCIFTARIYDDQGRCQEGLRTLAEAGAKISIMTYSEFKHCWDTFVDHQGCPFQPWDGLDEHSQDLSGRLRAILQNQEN
# In short: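 HeLa cells stably expressing Vif and A3G-eYFP, 700 cells/well, incubated overnight at 37 deg C, then exposed to compound overnight at 37 deg C. Inhibition of Vif-mediated degradation read as increased yellow fluorescence (Ex 488/Em 500-530) by laser-scanning cytometry.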
# [14] = Primary qHTS for small molecule stabilizers of the endoplasmic reticulum resident proteome: Secreted ER Calcium Modulated Protein (SERCaMP) assay (AID 1508630)
# In short: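 GLuc-SERCaMP-expressing SH-SY5Y cells, pretreated 16 h with compound, are challenged with thapsigargin to empty ER calcium stores; after 4 h, coelenterazine is added directly to the medium and luminescence is imaged.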
# [15] = qHTS Assay for Lipid Storage Modulators (AID 1519; calls by dose curve); conditions: Drosophila S3 cells, BODIPY lipid droplet/cell ratio, laser cytometry, cells loaded with oleic acid; for activity change, negative = inhibition: at 57.5 µM (top of the series)
# In short: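 Cells seeded at 5,000 per well were treated with compounds over a concentration series and loaded with oleic acid (400 uM, as added). Lipid droplet fluorescence (488 nm excitation, 500-530 nm channel) was read by laser-scanning cytometry and normalized to 20 uM Triacsin C.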
# [16] = measured here: cell count channel max response
# [17] = measured here: lipid channel max response
compound,measurement,setting,value
CC(C)(Br)[C@@H](Cl)C[C@H](Br)[C@](C)(Cl)/C=C/Br,Potency,[1],18.8 µM (active)
same,Potency,[2],inactive
same,outcome,[3],inactive
CCCCCCCCCC(=O)[C@@H]1C(=O)N[C@@H](CC(C)C)C(=O)N[C@H](C)C(=O)N2CCC[C@H]2C(=O)N[C@@H](C(C)C)C(=O)N[C@H]2CS[C@H]1CNC2=O (cyclo(L[dA]PV[X1])),Potency,[1],inactive
same,Potency,[4],inactive
same,Potency,[5],inactive
same,Potency,[6],inactive
same,Potency,[2],0.0033 µM (active)
C/C1=C/[C@@H](C)[C@H](O)C/C=C/CC/C=C/C(=O)O[C@@H]1[C@H](C)C(=O)/C=C/CC1CC(=O)NC(=O)C1,Potency,[4],inactive
same,outcome,[7],inactive
CN1CCc2cc3c(c4c2[C@H]1[C@@H](O)c1ccccc1-4)OCO3,Potency,[8],16.8 µM (active)
same,Potency,[5],inactive
C=C[C@@]1(C)CC[C@@H]([C@H](C)C(=O)/C=C/C(C)C)O1,Potency,[1],inactive
same,Potency,[5],inactive
same,Potency,[6],inactive
same,outcome,[7],inactive
same,Potency,[2],inactive
O=Cc1ccc2n1C[C@@]1(C[C@H](O)[C@H](O)CO1)OC2,Potency,[4],inactive
same,Potency,[9],inactive
same,Potency,[5],inactive
same,outcome,[3],inactive
Oc1ccc([C@H]2Oc3ccc(/C=C/c4cc(O)cc(O)c4)cc3C2c2cc(O)cc(O)c2)cc1 (some centres undefined),Potency,[8],inactive
same,Potency,[4],inactive
same,Potency,[6],inactive
same,Potency,[2],0.003 µM (active)
same,outcome,[3],inactive
C=C(C)[C@@H]1CC[C@]2(C)CC[C@]3(C)[C@H](CC[C@@H]4[C@@]5(C)CC[C@H](O)C(C)(C)[C@@H]5CC[C@]43C)[C@@H]12,Potency,[4],inactive
same,Potency,[9],inactive
same,Potency,[5],inactive
same,outcome,[7],inactive
same,Potency,[2],inactive
same,outcome,[3],inactive
N[C@@H](Cc1cc(CP(=O)(O)O)cc(-c2ccccc2Cl)c1)C(=O)O,Potency,[10],> 46 µM (inactive)
same,Potency,[11],> 46 µM (inactive)
same,Potency,[12],inactive
same,Potency,[13],inactive
COC(=O)/C=C/c1cc(O)ccc1O,Potency,[14],inactive
CC(=O)ON(C(C)=O)S(=O)(=O)c1ccc(Cl)cc1,Potency,[10],> 46 µM (inactive)
same,Potency,[11],> 46 µM (inactive)
same,"activity change, negative = inhibition",[15],-5.19% (inactive)
same,max response,[15]; [16],-20.7%
same,max response,[15]; [17],-23.7%
same,Potency,[12],inactive
same,Potency,[13],inactive
same,Potency,[14],inactive
CC(C)C[C@H](NC(=O)N1CCCCCC1)C(=O)N[C@H](Cc1cn(C)c2ccccc12)C(=O)N[C@H](Cc1ccccn1)C(=O)O,Potency,[10],> 46 µM (inactive)
same,Potency,[11],> 46 µM (inactive)
same,"activity change, negative = inhibition",[15],-4.14% (inactive)
same,max response,[15]; [16],14.7%
same,max response,[15]; [17],9.02%
same,Potency,[12],inactive
same,Potency,[13],inactive
same,Potency,[14],inactive
CCCn1c(=O)c2[nH]c(-c3ccc(OCC(=O)Nc4ccc(C(C)=O)cc4)cc3)nc2n(CCC)c1=O,Potency,[10],> 46 µM (inactive)
same,Potency,[11],> 46 µM (inactive)
same,"activity change, negative = inhibition",[15],5.04% (inactive)
same,max response,[15]; [16],6.38%
same,max response,[15]; [17],10.1%
same,Potency,[12],inactive
same,Potency,[13],inactive
same,Potency,[14],inactive
CC1(C)CO[C@H](CC(=O)O)CN1,Potency,[10],> 46 µM (inactive)
same,Potency,[11],> 46 µM (inactive)
same,"activity change, negative = inhibition",[15],-3% (inactive)
same,max response,[15]; [16],-8.35%
same,max response,[15]; [17],-12.8%
same,Potency,[13],inactive
same,Potency,[14],inactive
CC[C@H](C)[C@H](NC(=O)[C@H](CCCN=C(N)N)NC(=O)[C@H](CCCN=C(N)N)NC(=O)[C@H](CC(C)C)NC(=O)[C@H](Cc1ccccc1)NC(=O)CNC(=O)CN)C(=O)N[C@@H](CCCN=C(N)N)C(=O)N1CCC[C@H]1C(=O)N[C@@H](CCCCN)C(=O)N[C@@H](CC(C)C)C(=O)N[C@@H](CCCCN)C(=O)O,"activity change, negative = inhibition",[14],-2.68% [at 3.88 µM] (inactive)
CCCCC/C=C\C=C\[C@H](O)CCCCCCCC(=O)O,"activity change, negative = inhibition",[14],2.02% [at 0.478 µM] (inactive)
CC/C=C\C/C=C\C/C=C\CCCCCCCCCCCC(=O)O,"activity change, negative = inhibition",[14],10.3% [at 3.88 µM] (inactive)
CC[C@@](N)(C(=O)O)c1ccc(C(=O)O)cc1,Potency,[10],> 46 µM (inactive)
same,Potency,[11],> 46 µM (inactive)
same,Potency,[12],inactive
same,Potency,[13],inactive
same,Potency,[14],inactive
Clc1ccc2ncnc(NCc3ccc4c(c3)OCO4)c2c1,Potency,[14],inactive
N[C@@H](C(=O)O)[C@H](CC(=O)O)c1ccc(Cl)cc1,"activity change, negative = inhibition",[15],-4.76% (inactive)
same,max response,[15]; [16],-14.9%
same,max response,[15]; [17],-17.6%
same,Potency,[13],inactive
same,Potency,[14],inactive
CCCCNC(=O)[C@@H]1Cc2ccccc2N1C(=O)[C@H](N)CC,Potency,[10],> 46 µM (inactive)
same,Potency,[11],> 46 µM (inactive)
same,Potency,[12],inactive
same,Potency,[13],inactive
same,Potency,[14],inactive
CC(=O)N(O)[C@@H]1c2cc(C#N)ccc2OC(C)(C)[C@H]1O,Potency,[14],inactive
CCCCCCCCCCCCC/C=C/[C@@H](O)[C@H](CO)NC(C)=O,"activity change, negative = inhibition",[14],1.43% [at 3.88 µM] (inactive)
CCOC(=O)[C@H](N)/C=C(\C)CP(=O)(O)O,Potency,[11],> 46 µM (inactive)
same,"activity change, negative = inhibition",[15],-3.23% (inactive)
same,max response,[15]; [16],1.46%
same,max response,[15]; [17],-0.232%
same,Potency,[13],inactive
N[C@H](C(=O)O)c1cccc(O)c1,Potency,[10],> 46 µM (inactive)
same,Potency,[11],> 46 µM (inactive)
same,"activity change, negative = inhibition",[15],7.87% (inactive)
same,max response,[15]; [16],12.7%
same,max response,[15]; [17],24.7%
same,Potency,[12],inactive
same,Potency,[13],inactive
same,Potency,[14],inactive
CC1OC(OC2C(CO)OC(OC3C(CO)OC(O)C(O)C3O)C(O)C2O)C(O)C(O)C1NC1C=C(CO)C(O)C(O)C1O (centres undefined),Potency,[12],inactive
same,Potency,[14],inactive
C[C@H](NC[C@H](O)CP(=O)(O)CC1CCCCC1)c1ccc(Cl)c(Cl)c1,Potency,[10],> 46 µM (inactive)
same,Potency,[11],> 46 µM (inactive)
same,Potency,[12],inactive
same,Potency,[13],inactive
same,Potency,[14],inactive
